rRNA inh HTS – inhibits bacterial ribosomal RNA function over humanized ribosomes; AID 720706; hit rate 1.6% among 350,000; E. coli WT GFP vs humanized-ribosome RFP mutants, fluorescence, 24 h; active compounds read low; DMSO median 0, no signal -100; GFP signal change (wild-type ribosome), % (no concentration beside the values);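 active means significant combined selectivity score with lowered wild-type GFP, culture density cut under 30%, mutant RFP and density less affected; inactive means any of these conditions unmet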
FGF22 binding – FGF22 (human) thermal shift binding | recombinant FGF22 thermal shift, SYPRO orange fluorescence; percent of sucrose octasulfate shift, DMSO zero | activity (Tm shift, normalised), % at 9.99 µM | hit rate 1.5% among 340,000;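 active means mean Tm shift, scaled 0 neutral to 100 positive control, at about 1.3% or above, every replicate too, limit read from the data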
Target sequence (Q9HCT0 whole entry, looked up): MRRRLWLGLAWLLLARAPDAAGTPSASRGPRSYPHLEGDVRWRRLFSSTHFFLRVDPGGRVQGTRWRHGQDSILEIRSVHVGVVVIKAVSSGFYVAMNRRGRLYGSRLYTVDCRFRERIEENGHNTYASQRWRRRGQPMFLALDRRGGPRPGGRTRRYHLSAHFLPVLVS
ADAM10 inh – inhibits human ADAM10; O14672; recombinant ADAM10, EDANS/DABCYL FRET peptide cleavage, 3 h; inhibition, % at 7 µM; hit rate 0.62% among 370,000;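 active means inhibition above a per-campaign cutoff equal to the mean of compounds falling between control-based bounds plus 3 SD, cut at about 20% in these data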;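 further: 0% = DMSO wells while the 100% control is not disclosed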
Target sequence (O14672 214-748 limits assumed): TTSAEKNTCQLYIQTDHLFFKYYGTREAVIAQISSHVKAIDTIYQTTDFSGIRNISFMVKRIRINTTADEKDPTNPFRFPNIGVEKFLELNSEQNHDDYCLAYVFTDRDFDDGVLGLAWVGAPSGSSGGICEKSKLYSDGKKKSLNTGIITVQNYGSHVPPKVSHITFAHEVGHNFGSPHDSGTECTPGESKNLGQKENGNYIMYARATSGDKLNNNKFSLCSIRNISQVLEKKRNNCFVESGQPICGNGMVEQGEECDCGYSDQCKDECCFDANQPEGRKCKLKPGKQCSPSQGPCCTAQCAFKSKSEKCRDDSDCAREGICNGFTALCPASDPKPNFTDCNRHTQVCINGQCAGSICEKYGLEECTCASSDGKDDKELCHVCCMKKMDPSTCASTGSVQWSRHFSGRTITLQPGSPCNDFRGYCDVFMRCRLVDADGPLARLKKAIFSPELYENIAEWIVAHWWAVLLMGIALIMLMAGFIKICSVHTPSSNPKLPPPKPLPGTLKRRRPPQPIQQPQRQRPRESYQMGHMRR
proKLK7 act – proKLK7 (human) activation, primary screen; P49862; purified proKLK7, EDANS-DABCYL substrate fluorescence; 100% is mature enzyme control, 0% vehicle; activation, % at 7 µM; hit rate 0.9% among 370,000;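 active means activation above the mean of all tested compounds plus 3 SD, computed per campaign excluding outliers beyond control limits, cut at about 13% in these data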
ADAM17 inh – inhibitors of human ADAM17; P78536; recombinant ADAM17, EDANS/DABCYL FRET peptide cleavage; inhibition, % at 6.95 µM; hit rate 0.83% among 370,000;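 active means inhibition above the mean of compounds lying between control limits plus 3 SD, set per campaign, cut at about 8.5% in these data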;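 further: 0% = DMSO-only wells as the low control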
ADAM10 confirm – confirmation of inhibitors of human ADAM10; hit rate 1% among 2,100; shares compounds with ADAM10 inh; inhibition, % at 6.95 µM; ADAM10 QFRET peptide cleavage, EDANS fluorescence;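 active means inhibition above about 20% chosen separately for each screening run, limit read from the data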;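 further: 0% = DMSO wells and 100% = marimastat wells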
ADAM17 counter – ADAM17 inhibition, counter-screen for ADAM10 exosite hits. shares compounds with ADAM10 inh. ADAM17 QFRET peptide cleavage, EDANS fluorescence. inhibition, % at 6.95 µM. hit rate 0.5% among 2,100. AID 743214;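 active means mean triplicate inhibition above the solvent-only control wells' mean plus 3 SD, cut at about 12% in these data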;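 further: 0% = DMSO wells and 100% = marimastat wells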
Starred values were filed as active, the others as inactive; i = inactive; · = no result given. This is a sample that favours compounds with a hit; in the whole collection about 3.8% have one here.

SMILES | rRNA inh HTS | FGF22 binding | ADAM10 inh | proKLK7 act | ADAM17 inh | ADAM10 confirm | ADAM17 counter
CC(C)C[C@H](NC(=O)c1[nH]cnc1C(=O)N[C@@H](C)C(=O)OC(C)(C)C)C(=O)OCc1ccccc1 | · | · | 21.2* | -0.1 | 12.2* | 4.0 | 1.1
C[C@@H]1CN([C@@H](C)CO)C(=O)c2cc(NC(=O)c3ccncc3)ccc2O[C@@H](C)CCCCO[C@H]1CN(C)Cc1ccccc1 | 2.9 | 0.0 | · | · | · | · | ·
COc1ccc(/C=N/Nc2nc3ccccc3[nH]2)cc1OC | -43.9 | 0.0 | -4.2 | -0.5 | -2.2 | · | ·
Cc1cccc(OCc2n[nH]c(=S)n2C2CCCCC2)c1 | -33.5 | 0.3 | 20.8* | 0.3 | 5.5 | -0.4 | 0.1
COc1cccc(-c2ccc([C@@H]3[C@H](CO)N4C(=O)CN(C(=O)C5CCCC5)C[C@@H]34)cc2)c1 | -0.5 | · | · | · | · | · | ·
Cc1ccccc1-n1c(Cn2c(=O)sc3ccccc32)nnc1SC(C)C | -8.1 | 0.1 | 77.9* | 0.5 | -0.7 | -1.5 | -0.4
NC(=O)COC(=O)c1cc(Cl)cc(Cl)c1N | 1.0 | -0.6 | i | -7.9 | i | · | ·
OC[C@@H]1[C@H]2c3ccccc3OC1(CO)N=C1SCc3ccccc3CN12 | · | 0.2 | · | · | · | · | ·
O=C(CSc1cn[nH]n1)Nc1nc2ccccc2s1 | -2.8 | -0.4 | 20.3* | 0.0 | 2.5 | 0.8 | -0.1
C=CCn1c(COc2ccccc2)nnc1SCC(=O)Nc1ccc(Oc2ccccc2)cc1 | · | · | 20.9* | -0.2 | 6.1 | 2.9 | 0.5
CO[C@H]1CN(C)C(=O)c2cc(NS(C)(=O)=O)ccc2OC[C@H](C)N(Cc2nccs2)C[C@H]1C | 0.7 | -0.4 | · | · | · | · | ·
Cc1ccc(OCC(O)Cn2c3ccccc3c3ccccc32)cc1 (stereo unspecified) | · | · | 20.6* | -0.3 | 7.3 | 17.5 | 7.0
C=CCC[C@H](Cc1ccc(F)cc1)C(=O)OC[C@H](Cc1c[nH]c2ccccc12)NC(=O)[C@H](CC=C)CC(=O)N[C@H](CO)Cc1ccccc1 | 10.6 | 0.0 | 20.9* | 0.1 | 6.2 | 9.2 | 2.8
O=C(C1CCOCC1)N1CC[C@@H]2[C@H](CO)Nc3ccc(-c4ccc(F)cc4)cc3[C@@H]21 | 0.6 | 0.1 | · | · | · | · | ·
COc1ccc2c3c([nH]c2c1)[C@H](CO)N(C(=O)c1ccncc1)CC31CN(C(=O)C2CCC2)C1 | 0.0 | 0.0 | · | · | · | · | ·
CO[C@H](CN(C)C(=O)Nc1ccc(C(F)(F)F)cc1)[C@H](C)CN(Cc1ccccc1Cl)[C@H](C)CO | -58.5 | 0.1 | · | · | · | · | ·
Cc1cccc(C(=O)NN2C(=O)C3C(c4ccccc4)C=CC(c4ccccc4)C3C2=O)c1 (stereo unspecified) | · | · | 19.8* | 0.2 | 8.4 | 4.9 | 2.0
CSc1ccc(Cn2c(C)c(C(=O)NCc3ccc(Cl)c(Cl)c3)sc2=O)cc1 | 8.7 | 0.1 | 21.4* | 0.3 | 8.3 | 9.9 | 3.7
COc1ccc2nc(NC(=O)Nc3ccccc3OC)sc2c1 | 0.2 | -0.1 | 4.1 | -0.5 | 1.1 | · | ·
COC(=O)C(Cc1cnc(Cl)s1)(C(=O)OC)c1ccc(C(F)(F)F)cc1[N+](=O)[O-] | · | · | 19.9* | 0.0 | 5.3 | 4.2 | 0.2
CCOc1ccc(-c2[nH]ncc2Oc2ccccc2OCC)c(O)c1 | · | · | 26.2* | 0.3 | 7.4 | 8.2 | 2.4
C[C@H]1COCc2cn(nn2)CC[C@@H](Cc2ccccc2)C(=O)N1 | 2.0 | · | · | · | · | · | ·
NS(=O)(=O)c1ccc(CCNc2nn3c(-c4cccc(OC(F)(F)F)c4)cnc3s2)cc1 | -15.9 | -0.1 | 21.3* | -0.3 | 6.3 | 5.1 | 1.4
C/C(CC(=O)Nc1cc(Cl)ccc1Cl)=N\NC(=O)COc1cccc(C)c1 | 6.4 | -0.1 | 20.0* | -0.5 | 2.0 | 2.4 | 0.3
O=C(/C=C/c1ccccc1)NC(NC(=S)Nc1cccc(O)c1)C(Cl)(Cl)Cl (stereo unspecified) | · | · | 21.5* | -0.1 | 5.6 | 7.7 | 1.8
SMILES | rRNA inh HTS | FGF22 binding | ADAM10 inh | proKLK7 act | ADAM17 inh | ADAM10 confirm | ADAM17 counter
CCN(CC)c1ccc(NC(=O)CSc2nc3ccccc3c(=O)n2-c2ccc(C)cc2)cc1 | · | · | 38.4* | -0.8 | 5.4 | 12.8 | 6.2
CC(O)(c1cccc(F)c1)c1nc(-c2cc3ccccc3o2)cs1 (stereo unspecified) | -53.7 | -0.7 | 22.0* | 0.2 | 6.3 | 6.0 | 2.3
CSc1nc(O)c(C(c2cccc([N+](=O)[O-])c2)c2c(O)nc(SC)[nH]c2=O)c(=O)[nH]1 | 18.2 | 0.1 | 81.1* | -0.2 | -1.5 | -0.9 | -0.5
CN1C[C@@H]2[C@H](c3ccccc31)[C@H](CO)N2Cc1ccccc1F | -0.9 | -1.2 | · | · | · | · | ·
CSc1ccc(Cn2c(C)c(C(=O)NCc3ccc4c(c3)OCCO4)sc2=O)cc1 | 3.1 | -0.1 | 20.4* | 0.8 | 6.3 | 5.5 | 0.9
Cc1occc1C(=O)NNC(=O)C(c1ccccc1)c1ccccc1 | · | · | 28.0* | 0.8 | 5.4 | -1.2 | 0.1
CCCN(C)C[C@H]1Oc2cc(C3=CCCC3)ccc2S(=O)(=O)N([C@H](C)CO)C[C@@H]1C | 2.5 | · | · | · | · | · | ·
Cc1ccc(NC(=O)/C(=C/c2cccs2)NC(=O)c2ccco2)cc1 | · | · | 0.7 | -0.3 | -1.8 | · | ·
COc1ccc(/C=N/NC(=O)Cc2csc(Nc3cccc(C(F)(F)F)c3)n2)c(OC)c1 | · | · | 24.9* | 0.1 | 5.5 | 8.7 | 2.7
CN1c2ccc(-c3ccccc3F)cc2[C@H]2[C@H](CCN2S(=O)(=O)c2ccc(F)cc2)[C@@H]1CO | -1.3 | 0.0 | · | · | · | · | ·
O=C1[C@H](Cc2ccc(C(F)(F)F)cc2)CCn2cc(nn2)COC[C@H]2CCCCN12 | -3.0 | · | · | · | · | · | ·
CCc1nc(NCc2ccc3c(c2)OCO3)c2oc3ccccc3c2n1 | · | · | 27.6* | 0.8 | 7.8 | 5.8 | 1.6
C[C@H]1CN([C@@H](C)CO)S(=O)(=O)c2ccc(C3=CCCCC3)cc2O[C@H]1CN(C)C(=O)C1CCC1 | -31.9 | -0.5 | · | · | · | · | ·
O=C(CCc1ccc(S(=O)(=O)NCCc2ccccc2)cc1)N1CCN(Cc2ccc3c(c2)OCO3)CC1 | · | · | 21.2* | 0.6 | 3.9 | 6.0 | 2.1
Cn1cc(C(=O)c2ccc(Cl)cc2Cl)cc1C(=O)N/N=C(\N)COc1ccc(Cl)cc1Cl | · | · | 29.6* | -0.5 | 19.9* | 12.0 | 3.9

Screens deposited in PubChem BioAssay by several laboratories.
